AC50 and outcome data for 13 compounds are collected here from PubChem BioAssay (EPA / NIEHS).

SMILES strings stand for the structures. Records with an inconclusive call do not appear. The source made the active and inactive calls. Rule for the calls: active = hit-call score of the fitted dose curve at least 0.9, where 1 is the maximum; inconclusive = response in the unintended direction; inactive = score below 0.9.

The target in this experiment is Luciferin 4-monooxygenase (Photinus pyralis) (UniProt P08659). Put plainly: CCTE_Simmons_QuantiLum_inhib_2: CCTE's Firefly Luciferase Inhibition Assay, Simmons Lab (AID 2283767).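 For AC50: potency for inhibitors that lower luciferase luminescence relative to DMSO.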 Summed up: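 Counter-screen for nonspecific enzyme inhibition: purified firefly luciferase incubated 30 min at 37C with chemicals up to 87.5 uM final, then luminescence measured after luciferin/dATP injection; activity fitted against DMSO baseline.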
Luciferin 4-monooxygenase (Photinus pyralis), sequence (P08659 whole entry, looked up): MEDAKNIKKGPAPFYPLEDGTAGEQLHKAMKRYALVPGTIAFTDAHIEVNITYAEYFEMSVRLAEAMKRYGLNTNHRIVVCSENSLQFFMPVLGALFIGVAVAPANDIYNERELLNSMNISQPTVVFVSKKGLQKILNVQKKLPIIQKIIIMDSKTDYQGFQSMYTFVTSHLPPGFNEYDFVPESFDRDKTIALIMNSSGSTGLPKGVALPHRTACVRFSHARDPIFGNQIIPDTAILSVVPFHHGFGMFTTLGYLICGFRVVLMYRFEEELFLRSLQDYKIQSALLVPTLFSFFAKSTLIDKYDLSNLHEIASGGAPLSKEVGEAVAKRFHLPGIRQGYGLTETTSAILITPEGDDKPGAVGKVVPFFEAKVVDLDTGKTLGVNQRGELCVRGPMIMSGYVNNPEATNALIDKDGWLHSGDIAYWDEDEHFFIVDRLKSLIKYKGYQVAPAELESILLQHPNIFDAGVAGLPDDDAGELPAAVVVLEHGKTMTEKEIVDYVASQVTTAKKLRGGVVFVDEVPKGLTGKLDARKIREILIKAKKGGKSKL
For orientation: AC50 means the concentration giving half of the maximal activity seen. For `CCN=C1C=CC(=C(c2ccc(N(CC)CC)cc2)c2ccc(N(CC)CC)cc2)c2ccccc21`, the AC50 is 7.95 µM (active).

Consider `Cc1ccc(O)c(-n2nc3ccccc3n2)c1`, for which the AC50 is 1.54 µM (active).

On to `CC(C)(C)c1cc(Cc2cc(C(C)(C)C)c(O)c(C(C)(C)C)c2)cc(C(C)(C)C)c1O`, for which the call was inactive.

Turning to `O=C(c1ccccc1)c1ccc(O)cc1O`, the compound was classed as inactive.

Turning to `CCCCCCCCCCCCC[N+](C)(C)Cc1ccccc1`, the result was inactive.

As for `CCCCCCCCCCCCCC[P+](CCCC)(CCCC)CCCC`, the AC50 was 83 µM (active).

As for `C[C@]12CC[C@H]3C(=CCc4cc(O)ccc43)[C@@H]1CCC2=O`, the AC50 is 47 µM (active).

Regarding `CCCCCCCCCc1ccc(OCCO)cc1`, the outcome was inactive.

For the compound `CC(C)OC=O`, the compound was classed as inactive.

As for `O=c1cccc[nH]1`, the outcome was inactive.

On to `CCCCCCCC/C=C\CCCCCCCC(=O)N(C)CC(=O)O`, for which the call was inactive.

For `O=c1[nH]cccc1O`, the result was inactive.

Consider `Cc1ccc(O)cn1`, for which the outcome was inactive.
